In the library only some 12% were active in any assay of this set; here they are far more common.
G9a block – inhibitors of human histone lysine methyltransferase G9a. G9a H3K9 monomethylation, AlphaScreen, 2 h. Potency, µM (highest dose often 102 µM), inactives show top-dose activity, negative = inhibition, most hits filed as inhibitors. AID 504332. 8.8% of 350,000 active; note: % is set by controls: 0 for no effect and ±100 for the full control effect; nearly all actives have a fitted effect of over 75% in size
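AlphaScreen detection with an anti-monomethyl H3K9 antibody quantified product after a 2 h room-temperature reaction containing 500 nM biotinylated H3K9 peptide, 20 µM SAM and 20 nM enzyme, which had been preincubated 15 min with compound.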
HP1b chromo inh – blocks HP1-beta chromodomain binding to methylated histone tails; AlphaScreen HP1-beta / biotin-H3K9me3 peptide binding; Potency, µM (series often up to 114 µM), inactives show top-dose activity change, negative = inhibition, actives largely listed as inhibitors; 0.56% of 390,000 active; AID 540317; note: nearly all actives have a fitted effect of over 70% in size
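Compound inhibition of the preformed complex between 50 nM HP1-beta and 50 nM biotinylated H3K9me3 peptide was read by AlphaScreen. Buffer was PBS pH 7.4 with 0.01% Tween-20. Incubations ran 30 min at room temperature, with 10 ug/mL donor/acceptor beads.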
L3MBTL1 inh – L3MBTL1 (human) inhibition. AlphaScreen L3MBTL1–H3K9me1 peptide binding. 0.66% of 230,000 active. Potency, µM (series often up to 57.1 µM), for inactives: top-dose activity, negative = inhibition, actives largely listed as inhibitors; note: % is set by controls: 0 for no effect and ±100 for the full control effect; nearly all actives have a fitted effect of over 60% in size
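L3MBTL1 (50 nM) pre-complexed 30 min with biotinylated H3(1-15)K9me1 peptide (75 nM), then compounds added for 30 min at room temperature; AlphaScreen streptavidin donor/nickel chelate acceptor beads (10 ug/mL final) read after 30 min dark incubation.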
Sfp inh – blocks B. subtilis Sfp PPTase activity; Q9F4F7; Biochemical Sfp PPTase activity, qHTS; Potency, µM, for the others: largest response in the series, negative = inhibition, actives largely listed as inhibitors; 3.5% of 310,000 active;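 note: the enzyme is Sfp with the accession as filed and its product quenches rhodamine fluorescence; 0% = enzyme reaction without inhibitor and -100% = no enzyme wells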
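Fluorescence-quenching assay with 15 nM Sfp, 5 uM rhodamine-CoA and 12.5 uM BHQ-2-labelled ybbR peptide in pH 7.6 Hepes/MgCl2 buffer. Enzyme was pre-incubated with compound for 15 min at room temperature. Rate was taken from the 30-min fluorescence change (525/598 nm).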
JMJD2A Tudor – blocks the human JMJD2A Tudor domain | Potency, µM (top dose mostly 114 µM), for inactives: at the top dose activity change, negative = inhibition, usual class: inhibitors | O75164 | AlphaScreen JMJD2A-Tudor / H3K4me3 peptide binding | 4.4% of 390,000 active | AID 504339; note: % is set by controls: 0 for no effect and ±100 for the full control effect; nearly all actives have a fitted effect of over 50% in size
Target sequence (O75164 whole entry, looked up, the tested form may be a part): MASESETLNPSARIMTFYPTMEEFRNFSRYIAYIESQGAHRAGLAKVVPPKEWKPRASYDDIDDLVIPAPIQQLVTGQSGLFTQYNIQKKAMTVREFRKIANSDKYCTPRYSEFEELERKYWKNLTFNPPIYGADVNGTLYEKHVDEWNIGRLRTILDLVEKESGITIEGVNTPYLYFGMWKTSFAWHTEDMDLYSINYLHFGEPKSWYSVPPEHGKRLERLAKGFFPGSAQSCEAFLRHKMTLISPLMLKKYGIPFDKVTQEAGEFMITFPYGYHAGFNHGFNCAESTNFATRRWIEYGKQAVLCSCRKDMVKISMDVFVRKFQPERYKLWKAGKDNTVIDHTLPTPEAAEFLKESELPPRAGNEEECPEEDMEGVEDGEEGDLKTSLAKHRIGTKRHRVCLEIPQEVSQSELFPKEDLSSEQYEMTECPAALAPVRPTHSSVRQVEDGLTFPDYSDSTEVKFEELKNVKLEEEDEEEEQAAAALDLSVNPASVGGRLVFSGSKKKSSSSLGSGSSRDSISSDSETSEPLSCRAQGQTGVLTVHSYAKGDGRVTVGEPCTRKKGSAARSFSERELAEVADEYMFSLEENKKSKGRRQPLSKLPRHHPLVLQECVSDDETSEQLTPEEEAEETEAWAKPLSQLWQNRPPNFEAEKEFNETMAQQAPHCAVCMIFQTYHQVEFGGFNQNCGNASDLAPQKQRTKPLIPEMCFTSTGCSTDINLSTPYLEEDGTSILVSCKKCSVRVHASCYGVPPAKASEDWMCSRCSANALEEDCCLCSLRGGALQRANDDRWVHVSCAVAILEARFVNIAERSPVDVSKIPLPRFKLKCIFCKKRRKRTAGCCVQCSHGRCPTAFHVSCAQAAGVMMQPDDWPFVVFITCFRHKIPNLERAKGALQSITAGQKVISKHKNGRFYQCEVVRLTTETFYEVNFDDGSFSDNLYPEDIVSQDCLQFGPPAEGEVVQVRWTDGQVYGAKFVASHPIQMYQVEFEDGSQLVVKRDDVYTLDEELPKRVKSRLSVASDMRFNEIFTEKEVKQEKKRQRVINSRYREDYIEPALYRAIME
BAZ2B inh – BAZ2B (human) inhibition; Potency, µM (doses to about 114 µM), for inactives: at the top dose activity change, negative = inhibition, most hits filed as inhibitors; AlphaScreen BAZ2B-H3K14Ac peptide displacement; 4.4% of 360,000 active; AID 504333; note: % is set by controls: 0 for no effect and ±100 for the full control effect; nearly all actives have a fitted effect of over 60% in size
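AlphaScreen displacement: compounds (up to 110uM) incubated 30 min at room temperature with a preformed 50 nM BAZ2B/50 nM biotinylated H3K14Ac peptide complex in PBS pH 7.4 with Tween-20. Donor and acceptor beads at 10 ug/mL final added, 20 min light-protected before reading.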
An asterisk follows results filed as active; ? = inconclusive; . = not tested or not shown; [ ] = another dose, or the depositor's remark. Calls come from the whole dose curve; as a rule, active = well fitted curve in the direction sought with a large enough effect; inconclusive = small, poorly fitted or top-dose-only effect, or another doubt; inactive = no such curve, though single readings can be large; an effect the other way counts as inactive or inconclusive. Potency is the fitted concentration of half-maximal effect.

SMILES | G9a block | HP1b chromo inh | L3MBTL1 inh | Sfp inh | JMJD2A Tudor | BAZ2B inh
COc1cccc(-n2cc(C(=O)Oc3cccc(C(F)(F)F)c3)c3ccccc3c2=O)c1 | 49%[59 µM] | 22%[57 µM] | . | . | -17% | -2%
c1ccc(Nc2nc(NCC3CCCO3)c3ccccc3n2)cc1 (stereo unspecified) | -38% | 33% | 9% | ? | -25% | -39%
COc1cccc(-c2noc(Cn3nc(C(=O)O)c4ccccc4c3=O)n2)c1 | -6% | 8% | . | 2% | -11% | -12%
Cc1c(Cl)cccc1NC(=O)c1ccc2nc(C(C)C)oc2c1 | -4%[59 µM] | 31%[57 µM] | . | . | 3% | 3%
c1ccc(OCc2nn3c(-c4ccco4)nnc3s2)cc1 | 50µM* | 25% | -4% | ? | -25% | -8%
Cc1c(C)n(Cc2ccc(Cl)cc2)c2ccc(C(=O)NCCN3CCOCC3)cc12 | ? | -8% | . | -19% | ? | 45µM*
O=C(O)c1ccc2ncsc2c1 | ? | -23% | 10µM* | 3% | 20µM* | 20µM*
CCCn1c(SCC(=O)Nc2nnc(C)s2)nnc1-c1ccoc1C | -13%[12.7 µM] | -12% | 23% | -6% | 50µM* | 0%
Cc1ccc2c(c1)-c1c(ssc1=S)C(C)(C)N2C(=O)CSC1=NCCS1 | ? | ? | ? | -2% | 5µM* | 8.9µM*
O=c1oc2c(-c3ccc([N+](=O)[O-])cc3)cc(O)cc2s1 | 56µM* | ? | -22% | 40µM* | -32% | -26%
CCOC(=O)c1cc(CC)sc1/N=C/C1C(=O)CC(C)(C)CC1=O | -2% | 67% | 19% | 8% | -2% | -2%
CC1Cn2c(C(=O)NCCc3ccc(Cl)cc3)cc3cccc(c32)S1 (stereo unspecified) | 33%[59 µM] | 89% | . | . | 46% | 1%
COc1ccccc1N1CCN(C(=O)COc2ccc(Cl)cc2Br)CC1 | -51%[59 µM] | 32% | -9% | -20% | -18% | .
CCn1c(-c2ccc(-c3ccccc3)cc2)c[nH]c1=S | ? | 21% | . | 9% | -36% | -29%
CCNc1nc(NCC)n2c(SCC(=O)Nc3ccc(C)c(C)c3)nnc2n1 | 3.5µM* | 3% | 28µM* | . | -9% | 50µM*
CCCOC(=S)N/C(=N\S(=O)(=O)c1ccccc1)c1ccccc1 | 10µM* | -26% | 7% | 16µM* | -18% | 7%
NS(=O)(=O)c1ccc(NC(=O)N2c3ccccc3Sc3ccccc32)cc1 | . | 13% | -28% | -10% | -25% | 50µM*
C[C@@H](C(=O)Nc1nc(-c2ccccn2)cs1)N1C(=O)C2CCCCC2C1=O (stereo partly specified) | 1.4µM* | ? | . | 50µM* | 50µM* | 8.9µM*
Cc1ccc(NC(=O)c2cc(=O)n(Cc3ccccc3)c(=O)[nH]2)cc1C | 1% | -10% | . | -20% | 10µM* | -29%
COc1ccc(Cl)cc1NC(=O)Cn1c(=O)n(Cc2ccco2)c(=O)c2cccnc21 | -4%[59 µM] | 60% | . | . | -5% | 9%
CC(=O)Nc1scc(C)c1-c1nc2ccccc2s1 | 54% | 123% | 79% | -18% | 74% | 48%
COC1=C(c2ccccc2)C(=O)c2ccccc2C1=O | 20µM* | ? | -22% | 3% | ? | 45µM*
O=C(NCC(c1ccco1)N1CCc2ccccc2C1)C(=O)Nc1ccccc1 (stereo unspecified) | 50µM* | 8% | 0% | . | -12% | 1%
COc1cc(OC)c(C2Nc3cccc4cccc(c34)N2)c(OC)c1 | 28µM* | ? | . | -17% | 50µM* | 35µM*
C#CCOCCOCCOCCNc1nc(N2CCN(C(=O)[C@H](CCCCN)n3cc(CCC(=O)O)nn3)CC2)nc(N2CCN(C(=O)[C@H](Cc3ccc(O)cc3)n3cc(CCO)nn3)CC2)n1 | . | 17% | . | . | -14% | .
SMILES | G9a block | HP1b chromo inh | L3MBTL1 inh | Sfp inh | JMJD2A Tudor | BAZ2B inh
Cc1ccc(NNC(=O)c2ccno2)c(C)c1 | 0.79µM* | 49% | -3% | -9% | -17% | -1%
O=C(CCN1C(=O)/C(=C\c2cccc(Br)c2)SC1=S)NCCCN1CCOCC1 | 45µM* | -25% | . | -4% | ? | ?
CCOC(=O)/C(=C/c1ccc(OC(=O)c2ccncc2)cc1)C(C)=O | 22µM* | 24% | 9% | -66% | -10% | 2%
CCC(=O)Nc1c(C)c(CC)nc2ccccc12 | -5%[12.7 µM] | 36% | 2% | 7% | -10% | -5%
COc1ccc(NC(=O)CN(C)C(=O)c2ccccc2Sc2ncnc3sc(C)c(C)c23)cc1 | 35µM* | 29% | ? | . | -19% | -21%
Cc1cccc(OCCCn2c(CCNC(=O)C3CCCCC3)nc3ccccc32)c1 | -1%[59 µM] | 29% | . | . | -22% | -5%
O=C(O)CCc1nn2c3ccccc3n(CCO)c2nc1=O | ? | 22% | 3% | 15% | -14% | -8%
c1ccc2c(NCC3CCCO3)nc(N3CCOCC3)nc2c1 (stereo unspecified) | 0% | 25% | 2% | 20% | -13% | -27%
COc1ccc(OC)c(-c2csc(NC(=O)Cc3cc(OC)c(OC)c(OC)c3)n2)c1 | 19% | 12% | . | 7% | -16% | 1%
CNC(=S)NNc1nc(C)cc(C)n1 | 1.3µM* | 79µM* | 3% | 2.5µM* | ? | -17%
COc1ccc2c(c1)c1c(c(=O)n(-c3cccc(Cl)c3)c(=O)n1CC(=O)N1CCCC1)n2C | -6%[59 µM] | 6% | . | . | -3% | -11%
Cc1cc(OC(=O)c2ccc(S(=O)(=O)N3CCOCC3)cc2)c([N+](=O)[O-])c(=O)[nH]1 | 56µM* | 36% | -7% | 17% | -16% | ?
CN1CCN(C(=O)CCN2C(=O)/C(=C/c3cccc(Br)c3)SC2=S)CC1 | 25µM* | -2% | . | -3% | -21% | -38%
COc1ccc(NC(=O)c2c(NCc3ccc(C)o3)sc3c2CCC(C)C3)c(OC)c1 (stereo unspecified) | 16µM* | -17% | . | . | 28µM* | -38%
